# Source: PubChem BioAssay (NCI)
# “And” between values parts separate entries of the source, which are not always exact repeats. Equal values may be shown once. Compounds without any hit were thinned out: in the full panel of roughly 83,000, 20% have a hit.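 Interpretation: 100, growth as untreated; towards 0, rising growth inhibition; 0, no net growth; 0 to -100, cell death. Compounds scoring below 10 were considered active.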 The source made the active and inactive calls. Starred links: 1 amine or outer side, 2 acyl side, 3 side chain; linkers in the order of their positions; H or OH if unused. Positions of bridges follow the written chain, without caps; N, C: chain ends. Non-standard residues stand in square brackets, D forms with d. Residues, ends and D or L forms follow the SMILES beside them. Chains are numbered I, II in the order given. Actinocin(9to1) = Cc1c2oc3c(C)ccc(C(=O)[*:1])c3nc-2c(C(=O)[*:2])c(N)c1=O; aThr = C[C@H](O)[C@H](N)C(=O)O; NMeV = CN[C@H](C(=O)O)C(C)C; Sar = CNCC(=O)O
# Tested on: SK-MEL-5 melanoma
# Assay: NCI-60 one-dose screen, 48 h (100 = growth as untreated, 0 = no growth, -100 = all killed)
# Conditions: 10 µM
row,SMILES,growth
1,N#C/C(=C1C=C/C(=N\O)C(Cl)=C\1)c1ccccc1,46.8% (inactive)
2,CN(C)CCC(=O)c1c[nH]c2ccccc12,113% (inactive)
3,O=c1[nH]cc(F)c(=O)[nH]1,45.5% (inactive) and -28.2% (active)
4,CSc1ccc2c(c1)C(N1CCN(C)CC1)Cc1ccccc1S2 (stereo unspecified),-86.6% (active)
5,COc1cc(C(C)(C)C)cc(OC)c1C(O)(c1c(OC)cc(C(C)(C)C)cc1OC)c1c(OC)cc(C(C)(C)C)cc1OC,-93.7% (active)
6,S=c1[nH]nc(Cc2ccccc2)c(=S)[nH]1,110% (inactive)
7,O=C(/C(=C/c1ccccc1)CBr)c1ccccc1,87.7% (inactive)
8,Nc1ccc2cc(Br)c3ccccc3c2c1,75.3% (inactive)
9,CN1CCN(c2ccc3nc(-c4ccc5nc(-c6ccc(O)cc6)[nH]c5c4)[nH]c3c2)CC1,-19.3% (active)
10,Cc1cc(NCCCN(C)C)c2ccc3c(ccc4c(NCCCN(C)C)cc(C)nc43)c2n1,-97.6% (active)
11,"Cc1c2oc3c(C)ccc(C(=O)N[C@@H]4C(=O)N[C@H](C(C)C)C(=O)N5CCC[C@H]5C(=O)N(C)CC(=O)N(C)[C@@H](C(C)C)C(=O)O[C@H]4C)c3nc-2c(C(=O)N[C@@H]2C(=O)N[C@H](C(C)C)C(=O)N3CCC[C@H]3C(=O)N(C)CC(=O)N(C)[C@@H](C(C)C)C(=O)O[C@H]2C)c(N)c1=O (I: [aThr][dV]P[Sar][NMeV] / II: [aThr][dV]P[Sar][NMeV]; ester I:1-I:C, II:1-II:C; linker I:N-II:N via Actinocin(9to1))",-94.8% (active)
